Compound activity deposited in PubChem by several laboratories.
Compounds with a hit are over-represented: about 1.1% of the library has one in this group of screens.
IDE act = boosts human insulin-degrading enzyme activity in HEK cells | P14735 | AID 493087 | FAbeta-B cleavage, fluorescence polarization; 0% vehicle, 100% cell-free pure enzyme wells | activation, % at 5.96 µM | actives 0.073% (n = 340,000);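 active means activation above the mean of all tested compounds plus 3 SD, set per screening campaign, cut at about 17% in these data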
LANA-H2A inh = blocks KSHV LANA binding to histone H2A/H2B. AID 2629. actives 0.6% (n = 320,000). inhibition, % (test concentration not listed). cell-free LANA-H2A/H2B peptide, fluorescence polarization; in the data active means inhibition mostly above about 10%, no sharp cut-off; inactive means mostly below about 6.7%
HDAC3 inh = blocks human histone deacetylase 3 | recombinant HDAC3, fluorogenic peptide/trypsin coupled, fluorescence | inhibition, % at 8.3 µM | actives 0.15% (n = 320,000); in the data active means inhibition above about 26%, passing the limit was not always enough
Target sequence (O15379 whole entry, looked up): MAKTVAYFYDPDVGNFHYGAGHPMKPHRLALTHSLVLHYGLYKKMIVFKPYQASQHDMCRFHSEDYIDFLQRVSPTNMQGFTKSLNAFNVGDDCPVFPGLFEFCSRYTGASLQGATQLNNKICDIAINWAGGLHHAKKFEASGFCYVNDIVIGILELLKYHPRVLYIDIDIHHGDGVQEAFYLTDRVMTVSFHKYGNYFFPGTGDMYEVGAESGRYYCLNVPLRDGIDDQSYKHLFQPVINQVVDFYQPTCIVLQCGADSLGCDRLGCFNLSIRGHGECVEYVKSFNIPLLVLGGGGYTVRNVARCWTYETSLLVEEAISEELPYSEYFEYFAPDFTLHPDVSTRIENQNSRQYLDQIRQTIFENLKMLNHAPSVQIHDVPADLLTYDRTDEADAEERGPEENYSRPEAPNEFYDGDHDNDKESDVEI
IDE cell inh = inhibits human insulin-degrading enzyme in HEK cells. FAbetaB cleavage, fluorescence polarization. inhibition, % at 5.59 µM. actives 0.41% (n = 320,000);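 active means percent inhibition above the average of all tested compounds plus 3 SD, set per screening campaign, cut at about 16% in these data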;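 further: IDE supplied by intact live HEK cells; FP after avidin binding of uncleaved biotin substrate so inhibition keeps polarization high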
Numbers stand for hits.

`Cc1ccc(N2C(=O)NC(=O)/C(=C/c3ccc(OC(=O)c4cccs4)cc3)C2=O)cc1` gave IDE act inactive, LANA-H2A inh inactive, HDAC3 inh 56 and IDE cell inh inactive.
Screening COc1ccc(CC2C(=O)N(c3ccccc3)C(=O)N(c3ccccc3)C2=O)c(OC)c1 returned IDE act inactive, LANA-H2A inh 13, HDAC3 inh inactive and IDE cell inh inactive.
Screening Cc1ccccc1-[n+]1c(-c2ccccc2)cc(-c2ccccc2)cc1-c1ccccc1 returned IDE act inactive, LANA-H2A inh inactive, HDAC3 inh inactive and IDE cell inh inactive.
For CC(C)CC12CN3CCN(CC(C3)C1O)C2 (stereo not given) the results were IDE act inactive, LANA-H2A inh 0.7, HDAC3 inh inactive and IDE cell inh inactive.
`COC(=O)C1=C(C(=O)OC)SC2(S1)C(C(=O)OC)=C(C(=O)OC)Sc1c2ssc1=O` gave IDE act inactive.
For Cn1cc(C(=O)OCC(=O)Nc2ccccc2Cl)c2ccccc21 the results were IDE act inactive.
CCCC(=O)OCC[N+](C)(C)C was read as IDE act inactive, LANA-H2A inh 20, HDAC3 inh inactive and IDE cell inh inactive.
CN(C)c1ccc(/C=C2\C(=O)NC(=O)N(Cc3ccc(F)cc3)C2=O)cc1 was read as IDE act inactive, LANA-H2A inh inactive, HDAC3 inh inconclusive and IDE cell inh inactive.
Cc1ccc2c(c1)=NC(=O)/C(=C/c1c(O)[nH]c(=O)[nH]c1=O)C=2 was read as IDE act inactive, LANA-H2A inh inactive, HDAC3 inh inactive and IDE cell inh inactive.
`CC1(O)CCN2C(=O)CCc3cccc1c32` (stereo not given) gave IDE act inactive, LANA-H2A inh 12, HDAC3 inh inactive and IDE cell inh inactive.
`COC(=O)C1=C(c2ccc(OC(F)(F)F)cc2)C[C@@H]2CC[C@H]1N2C(=O)NCCOc1ccccc1Cl` gave IDE act inactive, LANA-H2A inh inactive, HDAC3 inh 34 and IDE cell inh inactive.
For CC(C)(O)/C=C/C(=O)C(C)(O)C1C(O)CC2(C)C3CC=C4C(C=C(O)C(=O)C4(C)C)C3(C)C(=O)CC12C (stereo not given) the results were IDE act inactive.
For OC(CNC1CCCCC1)C(F)(F)F (stereo not given) the results were IDE act 20, LANA-H2A inh inactive, HDAC3 inh inactive and IDE cell inh inactive.
For Cc1ccc(N2C(=O)NC(=O)/C(=C\c3ccoc3)C2=O)cc1 the results were IDE act inactive, LANA-H2A inh inactive, HDAC3 inh inactive and IDE cell inh 20.
`Cc1cc(C(=O)OCC(=O)Nc2cccc(F)c2)c(C)n1C1CC1` gave IDE act inactive, LANA-H2A inh active, HDAC3 inh inactive and IDE cell inh inactive.
Screening Cc1cccc(NC(=O)N2CCCC2)c1 returned IDE act inactive, LANA-H2A inh inactive, HDAC3 inh inactive and IDE cell inh inactive.
Screening CC1CCC(C(C)C)C(OC(=O)Cn2c(COc3ccccc3)[n+](C)c3ccccc32)C1 (stereo not given) returned IDE act 21, LANA-H2A inh inactive, HDAC3 inh inactive and IDE cell inh inactive.
`COCCCn1c(-c2ccc(OC)cc2)cc(C(=O)NC2CCCCCCC2)c1C` gave IDE act inactive, LANA-H2A inh inactive, HDAC3 inh inactive and IDE cell inh inactive.
For CCOc1ccc(N2C(=O)NC(=O)/C(=C\c3ccc(N4CCCCC4)o3)C2=O)cc1 the results were IDE act inactive and IDE cell inh inactive.
For CS(=O)(=O)N1Cc2ccccc2-n2nncc2C1 the results were IDE act inactive.
Screening Cc1ccc(-n2c(/C=C/c3ccccn3)nc3ccccc3c2=O)cc1 returned IDE act inactive.
CC(=O)O[C@H]1C[C@@H]2OC3C=C(C)CCC3(C)[C@@]1(C)[C@@]21CO1 (stereo not given in full) was read as IDE act inactive.
O=c1c2ccccc2nc(/C=C/c2ccccn2)n1-c1ccccc1 was read as IDE act inactive, LANA-H2A inh inactive, HDAC3 inh inactive and IDE cell inh inactive.
Screening CC(C(=O)O)N(C(=O)c1ccccc1)c1ccc(F)c(Cl)c1 (stereo not given) returned IDE act inactive, LANA-H2A inh inactive, HDAC3 inh inactive and IDE cell inh inactive.
Screening C[N+](C)(C)CCc1ccc(O)cc1 returned IDE act inactive, LANA-H2A inh 11, HDAC3 inh inactive and IDE cell inh inactive.
N#CC12CNCC1CN=N2 (stereo not given) was read as IDE act inactive, LANA-H2A inh 18, HDAC3 inh inactive and IDE cell inh inactive.
Clc1ccc(COC(Cn2ccnc2)c2ccc(Cl)cc2Cl)cc1 (stereo not given) was read as IDE act inactive, LANA-H2A inh inactive, HDAC3 inh inactive and IDE cell inh inactive.
For Cc1nc2ccccc2c(=O)n1-c1ccc(C(=O)O)cc1 the results were IDE act 18, LANA-H2A inh inactive, HDAC3 inh inactive and IDE cell inh inactive.
For COC1/C=C/C=C(\C)Cc2cc(O)c(Cl)c(c2)N(C)C(=O)CC(OC(=O)C(C)C)C2(C)OC2C(C)C2CC1(O)NC(=O)O2 (stereo not given) the results were IDE act inactive.
For O=C1NC(=O)N(Cc2ccc(F)cc2)C(=O)/C1=C\c1ccoc1 the results were IDE act inactive, LANA-H2A inh inactive, HDAC3 inh inactive and IDE cell inh 17.
Screening O=C(C(Cc1ccccc1)NS(=O)(=O)c1cccc2nsnc12)N1CCC2(CC1)OCCO2 (stereo not given) returned IDE act inactive, LANA-H2A inh inactive, HDAC3 inh inactive and IDE cell inh inactive.
`CN(C)N=O` gave IDE act inactive, LANA-H2A inh 49, HDAC3 inh inactive and IDE cell inh inactive.
For Cc1ccc2c(c1)=C/C(=C\c1c(O)[nH]c(=S)[nH]c1=O)C(=O)N=2 the results were LANA-H2A inh inactive, HDAC3 inh inactive and IDE cell inh 16.
`O=c1c2ccccc2nc(/C=C/c2ccc3c(c2)OCO3)n1-c1ccccc1` gave IDE act inactive, LANA-H2A inh 11, HDAC3 inh inactive and IDE cell inh inactive.
For COc1ccc(-n2c(/C=C/c3cccc(F)c3)nc3ccccc3c2=O)c(OC)c1 the results were IDE act inactive, LANA-H2A inh inactive and HDAC3 inh inactive.
`CCN(CC)c1ccc(N=Cc2c(O)n(-c3cc(OC)ccc3OC)c(=O)[nH]c2=O)cc1` gave IDE act inactive, LANA-H2A inh inactive, HDAC3 inh inactive and IDE cell inh inactive.
CC(C)(O)C(=O)Nc1ccc([N+](=O)[O-])c(C(F)(F)F)c1 was read as IDE act inactive, LANA-H2A inh 20, HDAC3 inh inactive and IDE cell inh inactive.
For O=C1NCCCCC1(Cl)Cl the results were IDE act inactive.
For Clc1ccc(C(c2ccc(Cl)cc2)n2cc[n+](CC(OCc3ccc(Cl)cc3Cl)c3ccc(Cl)cc3Cl)c2)cc1 (stereo not given) the results were IDE act 19, LANA-H2A inh inactive, HDAC3 inh inactive and IDE cell inh inactive.
Screening CN1CCN(c2ccc(S(C)(=O)=O)cc2[N+](=O)[O-])CC1 returned IDE act inactive, LANA-H2A inh inactive, HDAC3 inh inactive and IDE cell inh inactive.
